Source: PubChem BioAssay (National Center for Advancing Translational Sciences (NCATS))
TDP1 cell noCPT: qHTS for Inhibitors of human tyrosyl-DNA phosphodiesterase 1 (TDP1): qHTS in cells in absence of CPT; DT40 Tdp1-/- hTDP1 cells, no CPT, ATP luminescence, 48 h; Potency, µM (top dose mostly 46.2 µM), for the others: at the top dose activity change, negative = growth inhibition, most hits filed as inhibitors; actives 15% (n = 420,000); further: potency means the concentration at half of the fitted maximal effect; nearly all actives have a fitted effect of over 55% in size
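Camptothecin absent (DMSO only). Human TDP1-complemented DT40 knockout cells, 400 cells/well, 37 °C for minimum 48 hr; ATP measured via CellTiter-Glo, 30 min dark incubation, luminescence.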
CtBP-E1A blk: qHTS Assay for Inhibitors of the CtBP/E1A Interaction; CtBP / adenovirus E1A interaction (AlphaScreen); AlphaScreen GST-E1A/His-CtBP binding, 1536-well; hits give low values; activity change, % (test concentration not listed); actives 0.49% (n = 340,000); AID 651724, 2012; in the data active means activity change below about -65%; inconclusive means mostly about -30% to -63%
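AlphaScreen with 125 nM GST-E1A and 125 nM His-CtBP (5X stocks) in Tris pH 8.0, 300 mM NaCl, BSA, Tween 20, TCEP. Compounds preincubated 2 h at 37 deg C, then glutathione donor/nickel acceptor beads added for 1 h at 37 deg C in dark.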
TDP1 block: qHTS Assay for Inhibitors of Tyrosyl-DNA Phosphodiesterase (TDP1) | Potency, µM (highest dose often 130 µM), inactives show at the top dose activity change, negative = inhibition, usual class: inhibitors | Tyrosyl-DNA phosphodiesterase 1 (Homo sapiens), Q9NUW8 | actives 0.28% (n = 350,000) | recombinant TDP1, AlphaScreen DNA substrate cleavage; further: potency means the concentration at half of the fitted maximal effect; nearly all actives have a fitted effect of over 40% in size
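E. coli-derived human Tdp1, 1 nM final. Cpd preinc 15 min RT; substrate 15 nM final, 5 min RT; AS bead mix 10 ug/ml final, 10 min RT. Signal loss = tyrosine-FITC cleavage. No-enzyme wells = max signal.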
Six1-Eya2 inh: qHTS Assay for Inhibitors of the Six1/Eya2 Interaction. actives 0.56% (n = 360,000). AlphaScreen GST-Six1/His-Eya2 binding, biochemical; hits give low values. AID 651725, 2012. Homeobox protein SIX1 (Homo sapiens) + Protein phosphatase EYA2 (Homo sapiens), …. activity change, % (concentration not given with the values); in the data active means activity change below about -65%; inconclusive means mostly about -30% to -63%
Target sequence (O00167 whole entry, looked up): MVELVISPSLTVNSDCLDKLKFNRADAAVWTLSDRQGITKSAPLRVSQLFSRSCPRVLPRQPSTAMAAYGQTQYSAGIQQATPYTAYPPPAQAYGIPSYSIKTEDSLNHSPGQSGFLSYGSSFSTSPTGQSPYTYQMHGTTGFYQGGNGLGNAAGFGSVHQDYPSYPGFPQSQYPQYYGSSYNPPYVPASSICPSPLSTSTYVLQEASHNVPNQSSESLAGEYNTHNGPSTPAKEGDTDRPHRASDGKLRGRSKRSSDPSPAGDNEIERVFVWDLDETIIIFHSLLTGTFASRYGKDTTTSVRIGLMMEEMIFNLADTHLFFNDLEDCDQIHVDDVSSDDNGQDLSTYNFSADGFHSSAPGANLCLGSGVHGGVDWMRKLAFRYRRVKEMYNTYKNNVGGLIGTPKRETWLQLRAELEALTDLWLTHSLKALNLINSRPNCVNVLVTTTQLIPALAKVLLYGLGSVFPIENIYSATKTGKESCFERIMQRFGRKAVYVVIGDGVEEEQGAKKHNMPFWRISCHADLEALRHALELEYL
Target sequence (Q15475 whole entry, looked up): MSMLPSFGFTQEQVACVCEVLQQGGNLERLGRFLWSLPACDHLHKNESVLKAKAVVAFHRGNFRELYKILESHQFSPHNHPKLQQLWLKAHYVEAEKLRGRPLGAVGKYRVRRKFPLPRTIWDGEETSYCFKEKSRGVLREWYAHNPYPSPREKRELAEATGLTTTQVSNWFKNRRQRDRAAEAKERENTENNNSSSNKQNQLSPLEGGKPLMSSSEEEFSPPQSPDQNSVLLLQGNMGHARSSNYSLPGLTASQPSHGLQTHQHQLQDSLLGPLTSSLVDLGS
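Compounds are tested against tagged Six1 and Eya2 proteins bridged by glutathione donor and nickel acceptor beads; after a one-hour incubation at 37 °C without light, AlphaScreen emission is recorded.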
TDP1 cell CPT: qHTS for Inhibitors of human tyrosyl-DNA phosphodiesterase 1 (TDP1): qHTS in cells in presence of CPT. chicken DT40 Tdp1-/-;hTDP1 cells + 20 nM CPT, ATP luminescence, 48 h. Potency, µM (series often up to 46.2 µM), for the others: top-dose activity change, negative = growth inhibition, most hits filed as inhibitors. actives 12% (n = 420,000). AID 686979, 2013; further: potency means the concentration at half of the fitted maximal effect; nearly all actives have a fitted effect of over 55% in size
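Cell growth measured by CellTiter-Glo luminescence after a minimum 48 h, 37 C compound exposure with 20 nM CPT in Tdp1-knockout DT40 cells stably expressing hTDP1, seeded 400/well; qHTS titration format.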
IL1B secr inh: qHTS for Inhibitors of Inflammasome Signaling: IL-1-beta AlphaLISA Primary Screen; THP-1 LPS/ATP IL-1B secretion, AlphaLISA, 16 h; hits give low values; actives 4.7% (n = 360,000); activity change, % at 57.5 µM; in the data active means activity change below about -50%; inconclusive means mostly about -30% to -49%
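Secreted IL-1B measured by AlphaLISA bead assay after 16 h compound exposure of THP-1 cells; compounds (final up to 57.5 uM) added 1 h before LPS (250 ng/mL) and ATP (1.25 mM) stimulation; lower signal means less secretion.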
Starred values were filed as active, the others as inactive; ? = inconclusive; . = not tested or not shown; [ ] = remark or other dose. Shown are actives, neighbours in structure and some others; about 18% of the full set was active somewhere. Unless noted, the call rests on the fitted dose curve; in most records, active means well fitted curve in the direction sought with a large enough effect; inconclusive means small, poorly fitted or top-dose-only effect, or another doubt; inactive means no such curve, though single readings can be large; an effect the other way counts as inactive or inconclusive. On the % scale 0 is the no-effect control and ±100 the full control effect.

SMILES	TDP1 cell noCPT	CtBP-E1A blk	TDP1 block	Six1-Eya2 inh	TDP1 cell CPT	IL1B secr inh
CC(C)CCNC(=O)CCC(=O)N1Cc2ccccc2Oc2ncccc21	-4.0%	.	-5.3%	.	-16.5%	.
CCN(CC)CCN(C(=O)/C=C/c1cccs1)c1nc2ccc(F)cc2s1	?	.	6.9%	-3.3	?	-78.3*
COc1cc(CN2CC(=O)N(c3ccc(C)cc3)C2=S)cc(OC)c1OC	25.9µM*	41.5	-5.3%	-5.2	?	1.8
O=C(NC1CCN(C(=O)NC2CCCCC2)CC1)c1cccc(F)c1	-16.1%	-7.9	-0.6%[0.0935 µM]	4.6	3.6%	0.8
COc1cc(OC)cc(OCC(O)Cn2cnc3cc(C)c(C)cc32)c1 (configuration not stated)	16.4µM*	4.9	3.7%	-6.9	?	-5.1
O=C(NCC(=O)N(Cc1ccccc1)C(C(=O)NCC1CCCO1)c1ccccc1)c1ccco1 (configuration not stated)	-29.8%	3.6	.	0.6	-10.5%	-16.6
CC1=C(c2ccc(C(C)C)cc2)S(=O)(=O)N=C1N1CCC(C(=O)NCCc2ccco2)CC1	?	.	11.0%	.	23.1µM*	.
COc1ccc(NC(=O)c2oc3c(c2C)-c2nn(Cc4ccccc4Cl)cc2CC3)cc1OC	20.6µM*	.	1.3%	.	20.6µM*	.
COc1cccc(CNc2nc(-c3cccnc3)nc3ccccc23)c1	?	-8.9	1.8%	-23.6	?	-93.2*
C=CC[C@@H](CC(=O)N[C@@H](CO)Cc1ccccc1)C(=O)N[C@H](COC(=O)[C@@H](CC=C)CC(=O)OC(C)(C)C)Cc1ccccc1	20.6µM*	1.0	1.1%	-0.9	13µM*	8.8
N=c1c2ccccc2nnn1-c1ccccc1[N+](=O)[O-]	?	-10.2	.	-5.9	-3.8%	0.0
O=c1c(-c2cccc(F)c2)nc2cncnc2n1Cc1ccccc1	16.4µM*	.	.	.	?	.
CN(C)CCCN(C(=O)c1ccc(S(=O)(=O)N2CCOCC2)cc1)c1nc2ccc(F)cc2s1	-2.0%	-1.1	3.6%	-22.0	-6.0%	-12.4
CCCn1c(=N)n(CC(O)COc2cccc(C)c2)c2ccccc21 (configuration not stated)	14.6µM*	2.0	-2.9%	-1.5	16.4µM*	?
OC(COCc1ccc(Cl)cc1)CN1CCN(CC(O)COCc2ccc(Cl)cc2)CC1 (configuration not stated)	14.6µM*	2.0	5.7%	3.1	18.4µM*	?
Cc1cc(O)cc2c1O[C@](C)(CCC[C@H](C)CCC[C@H](C)CCCC(C)C)CC2	-18.1%	.	9.5%	.	-9.5%	.
Cc1ccc(OC(=O)c2ccc(S(=O)(=O)N(C)C)cc2)c(-n2nc3ccccc3n2)c1	-17.9%	32.0	4.9%	21.7	-9.6%	-22.3
CCCOc1ccc(Cl)cc1/C=C1/C(=O)ON=C1C	?	9.1	.	1.5	29.1µM*	3.9
Clc1ccccc1CONc1ncnc2nonc12	?	.	0.0%	9.5	-23.5%	7.3
CN(C)CCCN(C(=O)c1ccc2ccccc2c1)c1nc2cc3c(cc2s1)OCO3	?	?	8.0%	?	20.6µM*	-93.1*
COc1ccc(OCc2cc(C(=O)NCC(C)(C)N3CCOCC3)no2)c(Cl)c1	20.6µM*	-1.1	3.7%	-4.3	23.1µM*	0.7
Cc1ccc(-c2ccc(C(=O)NCCCNC(=O)c3cnccn3)o2)cc1Cl	?	0.3	.	-8.7	?	15.8
CCOc1ccc(N(CC(=O)Nc2cccc(F)c2)S(=O)(=O)c2c(C)noc2C)cc1	20.6µM*	-0.8	1.2%	0.8	?	-1.3
COc1ccc(-c2ccc(-c3nc4c(c(=O)[nH]c(=O)n4Cc4ccccc4)n3C)o2)c([N+](=O)[O-])c1	25.9µM*	1.5	-3.4%	-18.2	?	-1.4
O=C(Nc1ccc2ccccc2c1)c1ccccc1Cl	?	2.9	.	-0.4	?	-26.5
SMILES	TDP1 cell noCPT	CtBP-E1A blk	TDP1 block	Six1-Eya2 inh	TDP1 cell CPT	IL1B secr inh
CC(C)(C)N(Cc1cc2ccccc2[nH]c1=O)C(=O)C1CCCCC1	?	6.2	-5.3%	9.2	?	-5.4
CC1CCCCN1Cc1c(O)ccc2c(=O)c(-c3ccc(Cl)cc3)coc12 (configuration not stated)	18.4µM*	7.4	-2.8%	10.2	7.31µM*	?
COc1ccc(CC(=O)NCc2nnc(SCc3ccc([N+](=O)[O-])cc3)n2C)cc1	-5.3%	4.9	3.6%	-2.3	9.5%	13.2
Fc1ccc(-c2cnc3n2CCCCC3)cc1	?	-2.2	5.9%	-8.0	-20.9%	-16.5
C=CC(=O)N1C(=O)c2ccccc2S1(=O)=O	.	.	1.9%	.	.	.
CCCCCCCN(C(=O)CCl)c1ccccc1C	14.6µM*	1.0	1.9%	-0.8	18.4µM*	-106.4*
CCOC(=O)C1CCCN(CC(O)COc2cccc(C)c2)C1 (configuration not stated)	7.3%	2.4	-5.3%	1.9	10.7%	2.1
O=C(NCC(c1ccc2c(c1)OCO2)N1CCN(c2ccccc2)CC1)c1ccccc1F (configuration not stated)	11.6µM*	.	7.0%	.	7.31µM*	.
CCOC(=O)c1c(C)oc2c1c(CN1CCN(C(=O)OCC)CC1)c(O)c1ccccc12	20.6µM*	0.0	5.3%	-12.5	?	?
O=C(O)c1oc2ccccc2c1CSc1ccc(Cl)cc1	?	0.0	8.0%	-5.1	-1.0%	7.0
COc1ccc(NC(=O)c2oc3ccccc3c2NC(=O)c2cc3ccccc3o2)cc1	4.11µM*	.	6.4%	.	?	.
Cc1noc(C)c1C(=O)N1CCN(C(=O)c2sc3cc(Cl)ccc3c2Cl)CC1	-24.0%	4.5	2.1%	0.7	?	6.1
Cc1ccc(Cn2c(CO)cnc2SCc2ccc(F)cc2)cc1	16.4µM*	.	7.7%	.	10.3µM*	.
